# Assay results as given in PubChem BioAssay AID588453 (National Center for Advancing Translational Sciences (NCATS), 2011).
# Hit rate of the full screen: of about 390,000 compounds, about 4,000 (1%) were called active. Another 4% or so got no clear call; they are omitted. Calls follow the shape of the dose curve; as a rule, active = well fitted inhibition curve with a large enough effect; inconclusive = small, poorly fitted or top-dose-only effect; inactive = no such curve, though single readings can be large or run the other way. Many of the other results were omitted from the sample, so actives are more common in it than they were.
# Target: Thioredoxin reductase 1, cytoplasmic (Rattus norvegicus) (UniProt O89049)
# Assay: qHTS Assay for Inhibitors of Mammalian Selenoprotein Thioredoxin Reductase 1 (TrxR1): qHTS; also: nearly all actives have a fitted effect of over 65% in size
# Settings: recombinant rTrxR1, NADPH fluorescence consumption, selenite substrate; series mostly up to 114 µM; activity change, negative = inhibition: at the top concentration
# Outline: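 Rat TrxR1 (90 nM in the dispensed reagent) was pre-reduced with 400 uM NADPH for 5 min at room temperature, then incubated with compound for 15 min. After 400 uM selenite was added, NADPH fluorescence (Ex 340/Em 450 nm) was followed for 8 min.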
# % is scaled to controls: 0 for no effect and ±100 for the full control effect; potency is read from the fitted curve at half-maximal effect.
# Chain of Thioredoxin reductase 1, cytoplasmic (Rattus norvegicus) (O89049 whole entry, looked up): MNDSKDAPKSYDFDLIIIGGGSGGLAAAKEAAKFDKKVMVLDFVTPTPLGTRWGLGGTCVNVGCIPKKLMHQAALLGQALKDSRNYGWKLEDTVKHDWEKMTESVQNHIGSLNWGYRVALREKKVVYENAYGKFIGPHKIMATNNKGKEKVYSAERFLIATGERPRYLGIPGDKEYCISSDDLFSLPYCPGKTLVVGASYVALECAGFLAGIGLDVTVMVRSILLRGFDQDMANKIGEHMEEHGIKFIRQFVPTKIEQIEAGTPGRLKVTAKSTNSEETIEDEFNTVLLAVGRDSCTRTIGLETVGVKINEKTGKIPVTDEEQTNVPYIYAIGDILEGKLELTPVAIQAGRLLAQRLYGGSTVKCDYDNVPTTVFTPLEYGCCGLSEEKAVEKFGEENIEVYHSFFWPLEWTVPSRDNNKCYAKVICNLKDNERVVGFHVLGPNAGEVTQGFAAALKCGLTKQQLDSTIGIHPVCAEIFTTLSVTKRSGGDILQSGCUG
Compound,"activity change, negative = inhibition",Potency
CCOc1ccc(C(C)NC(=O)CN2C(=O)NC3(CCCCC3)C2=O)cc1OCC (configuration not stated),-5.62% (inactive),
COC(=O)c1ccc(NC(=O)CSc2n[nH]c(-c3ccccc3)n2)cc1,14.1% [at 57.1 µM] (inactive),
CC(C)(C(=O)NO)c1ccccc1,20% (inactive),
O=C(OCc1ccccc1F)c1ccc2c(c1)OCCO2,16.1% (inactive),
Cc1ccc2ccc3c(c2n1)NS(=O)(=O)c1ccccc1-3,-6.92% (inactive),
CN(C)c1ccc(/C=C/c2sc3ccccc3[n+]2CCCCBr)cc1,26% (inactive),
Brc1ccc2c(c1)NC(c1cccnc1)=NC(c1ccccc1)=N2,25% (inactive),
C=CC1(C)CC(=O)C2(O)C(C)(O1)C(OC(C)=O)C(O)C1C(C)(C)CCC(O)C12C (configuration not stated),,inactive
COc1cccc(NC(=O)COC(=O)/C=C/c2ccco2)c1,,39.8 µM (active)
CC(=O)OCC(NC(=O)C(Cc1ccccc1)NC(=O)OC(C)(C)C)C1OC(n2ccc(=O)[nH]c2=O)C(OC(C)=O)C1OC(C)=O (configuration not stated),8.07% (inactive),
COc1ccccc1/C=C/C1=NC(=C\N(C)C)/C(=O)O1,9.66% [at 57.1 µM] (inactive),
Cc1noc(C)c1NC(=O)Nc1ccc2c(c1)C(=O)N([C@H](C)CO)C[C@H](C)[C@@H](CN(C)C(=O)Nc1ccc(C(F)(F)F)cc1)O2,-11.5% (inactive),
COc1ccc(C(=O)C2CCCN(S(=O)(=O)c3cccc(C)c3)C2)c(C)c1 (configuration not stated),20.3% (inactive),
CCOc1ccc(NCCC(=O)c2ccc3c(c2)OCO3)cc1,,2.24 µM (active)
CSc1oc(-c2cccs2)nc1S(=O)(=O)c1ccc(Br)cc1,12.6% (inactive),
CCOc1ccc(C(=O)N2CCN(CCc3ccccn3)CC2)cc1,13.2% (inactive),
CN(C)c1ccc(/C=N\Nc2ccc([N+](=O)[O-])cc2[N+](=O)[O-])cc1Cl,26.5% [at 0.0914 µM] (inactive),
O=C(/C=C/c1ccc([N+](=O)[O-])o1)NNC(=O)c1ccc(F)cc1,,3.16 µM (active)
CCc1ccccc1NC(=O)CSc1nc(C)c(C(=O)Nc2ccccc2)c(-c2ccc(Cl)cc2)c1C#N,17.1% (inactive),
CCn1c(/C=C/c2ccc([N+](=O)[O-])o2)nc2ccccc2c1=O,,3.16 µM (active)
O=C(NC(=S)Nc1ccccc1C(=O)O)c1ccc(-c2ccc(Br)cc2)o1,,44.7 µM (active)
COC(=O)C1=C(C)N(C(C)c2ccccc2)C(=O)/C1=C\c1ccco1 (configuration not stated),,28.2 µM (active)
CCOc1ccc(C2C(=O)N(C3CCCCC3)CC(=O)N2CCC2=CCCCC2)cc1OC (configuration not stated),-0.311% [at 57.1 µM] (inactive),

Compound,"activity change, negative = inhibition",Potency
COc1cccc(C(=O)NC(=O)Nc2ccc(-c3cc(C(F)(F)F)nn3-c3ccccc3)cc2)c1,-9.56% (inactive),
Cc1ccc(-c2cc(C(F)(F)F)c(C#N)c(SCC(=O)Nc3ccccc3)n2)cc1,12.9% (inactive),
CCOC(=O)c1cnc2nc(SCc3ccccc3Cl)[nH]n2c1=O,16.8% (inactive),
CCOc1ccc(N2C(=O)/C(=C/c3ccc(C)o3)N(C)C2=S)cc1,,31.6 µM (active)
Cc1cccc(C(=O)O)c1[N+](=O)[O-],23.2% (inactive),
CCCCOc1ccc(CN2C(=O)C(=O)c3cc(Br)cc(C)c32)cc1OC,-11.8% (inactive),
CCn1c(SC)nc(O)c(C(c2ccc(OC)c(O)c2)c2c(O)nc(SC)n(CC)c2=O)c1=O,,50.1 µM (active)
O=c1cc(-c2ccccc2)n2c(SCc3ccccc3)nnc2[nH]1,0.137% [at 57.1 µM] (inactive),
CCC(=O)Nc1ccc2nc(SCC(=O)N3CCc4ccccc43)sc2c1,1.52% (inactive),
COc1cccc(CNC(=O)Cc2csc3nc(-c4ccccc4)cn23)c1,18.4% [at 57.1 µM] (inactive),
COc1cccc(C(=O)NC2=NC(c3ccc(N(C)C)cc3)CC(=O)N2)c1 (configuration not stated),15% (inactive),
COc1cc(NC(=O)c2nc3ccccc3nc2C)cc(OC)c1OC,-3.78% (inactive),
Cc1ccc(C=O)cc1Cl,27.3% (inactive),
COc1ccc(C(F)(F)F)cc1NC(=O)c1sc2nc(-c3cccs3)ccc2c1N,20.9% (inactive),
C=CCNC(=O)c1ccc2nc(-c3ccco3)c(-c3ccco3)nc2c1,,7.94 µM (active)
CCc1ccc2oc(-c3ccc(C)c(NC(=O)/C=C/c4ccco4)c3)nc2c1,-24.3% (inactive),
COC1=CC(=O)OC(c2ccc(OC)cc2)C1 (configuration not stated),9.46% (inactive),
COc1ccc(CNC(=O)c2cc3c(=O)[nH]c4ccc(C)cc4c3s2)c(OC)c1,25.7% (inactive),
OCC(CO)(CO)NCc1ccc(-c2ccccc2)cc1,5.61% (inactive),
O=C(Nc1nsc(-c2ccccc2)n1)c1ccncc1,12.5% [at 57.1 µM] (inactive),
CCOC(=O)C1=C(NC(=S)NC(=O)c2ccccc2)c2ccccc2CC1(C)C,-24.4% (inactive),
CC(=O)N(CN1C(=O)C2C3C=CC(C3)C2C1=O)c1cccc(Cl)c1 (configuration not stated),9.83% [at 11.4 µM] (inactive),
O=C(NCc1ccccc1Cl)C1=Cc2cc(Br)ccc2OC1,2.89% [at 57.1 µM] (inactive),

Compound,"activity change, negative = inhibition",Potency
COCc1ccc(C(=O)N2CCc3c([nH]c4ccccc34)C2c2ccccn2)s1 (configuration not stated),29.7% [at 57.1 µM] (inactive),
COc1cccc2sc(N(CCCN(C)C)C(=O)CCS(=O)(=O)c3ccccc3)nc12,,1.58 µM (active)
Cc1c(NC(=O)Cc2ccccc2)cccc1-c1nc2cccnc2s1,22.3% (inactive),
Cc1cc(O)ccc1NC1=CC(=O)CC(C)(C)C1,-14.1% [at 57.1 µM] (inactive),
COc1ccc(Cn2cc(C(=O)c3ccc(C)cc3)c(=O)c3cc(OC)c(OC)cc32)cc1,21.9% (inactive),
COc1ccc(-c2nc3scc(CCNS(=O)(=O)c4cc(F)ccc4OC)n3n2)cc1OC,12.3% [at 57.1 µM] (inactive),
Cc1ccc(C(=O)NC(=S)Nc2ccc3[nH]c(=O)[nH]c3c2)cc1C,2.89% [at 57.1 µM] (inactive),
CC(C)Cn1c(=O)c2ccccc2n2c(-c3cccc(Cl)c3)nnc12,20.3% (inactive),
NC(=O)CC[C@@H]1NC(=O)[C@@H]2CCCN2C(=O)c2cc([N+](=O)[O-])cc(F)c2NCCC[C@@H](C(N)=O)NC1=O,,12.6 µM (active)
COc1ccc2c(c1)CCc1c(C(=O)N3CCCC3)noc1-2,,35.5 µM (active)
COc1cccc(Cn2c(SCc3ccc(C(=O)N4CCCCC4)cc3)nc3ccncc32)c1,-22.6% (inactive),
Cc1cccc(NC(=O)C2CCCN2S(=O)(=O)c2cccc3nsnc23)c1C (configuration not stated),24.3% (inactive),
N#C/C=C(/c1ccc(F)cc1)N1CCOCC1,12.6% (inactive),
O=C(Cc1ccccc1)Nc1sc2c(c1C(=O)Nc1ccc(Br)cc1)CCC2,9.27% (inactive),
CN(C)c1ccc(/C=c2\[nH]c(=O)/c(=C/c3ccc(N(C)C)cc3)[nH]c2=O)cc1,9.58% (inactive),
O=C1Oc2ccccc2C(=O)/C1=C/c1ccccc1O,,11.2 µM (active)
Cc1cc(N2CCN(c3cccc(C(F)(F)F)c3)CC2)n2nc(-c3ccccc3)nc2n1,-7.51% (inactive),
O=C1C=CC(=O)N1c1ccc(N2CCCCC2)cc1,,0.708 µM (active)
O=S(=O)(c1ccccc1)c1nc(-c2ccc(Cl)cc2Cl)oc1N1CCCCC1,28.6% [at 57.1 µM] (inactive),
O=C(O)C1CC=CC2CCN(C3CCCCC3)C(=O)C21 (configuration not stated),4.14% (inactive),
COc1ccccc1C(=O)N/C(=C/c1ccco1)C(=O)Nc1ccc(C(=O)O)cc1,-32.6% (inactive),
